This is a sample that favours compounds with a hit; in the whole collection about 7.3% have one here.
Rab9 promoter act = Rab9 promoter activation. Huh7 Rab9 promoter-luciferase reporter, luminescence, 24 h. Potency, µM (doses to about 9.22 µM), for inactives: at the highest dose activation, negative = inhibition, actives largely listed as activators. 320,000 compounds, 2.8% hits. AID 485297; further: % of control where 0% means no effect; nearly all actives have a fitted effect of over 60% in size
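Rab9 promoter-driven luciferase in stably transfected Huh7 cells; 1500 cells/well rested 2 h, exposed to compound in DMSO for 24 h at 37 °C, 5% CO2. Luminescence read 10 min after adding luciferase reagent at ambient temperature.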
KinaseGlo FLuc = blocks Kinase-Glo luciferase, a counter-screen artifact. Kinase-Glo luciferase, ATP luminescence, 8 min. 200,000 compounds, 0.28% hits. Potency, µM (doses to about 38.3 µM), for the others: top-dose activity change, negative = inhibition, hits mostly inhibitors. AID 1379. Q27757; further: on the % scale 0 is the no-effect control and ±100 the full control effect; nearly all actives have a fitted effect of over 60% in size
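Kinase-Glo luciferase light output from ATP and luciferin was measured with 10 uM ATP, within the enzyme's linear range. Buffer: 50 mM imidazole pH 7.2, 50 mM KCl, 7 mM MgCl2, 0.01% Tween 20, 0.05% BSA; luminescence read after 8 min at ambient temperature.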
FLuc counter = inhibits or activates purified firefly luciferase, miR-21 counter-screen; P08659; Potency, µM (top dose mostly 57.5 µM), without a hit: top-dose activity change, negative = inhibition, usual class: inhibitors; AID 588342; 360,000 compounds, 6.9% hits; purified FLuc, Km substrates, luminescence inhibition;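 further: plate controls were vehicle for no effect and reference inhibitor for full effect; nearly all actives have a fitted effect of over 55% in size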
Target sequence (P08659 whole entry, looked up): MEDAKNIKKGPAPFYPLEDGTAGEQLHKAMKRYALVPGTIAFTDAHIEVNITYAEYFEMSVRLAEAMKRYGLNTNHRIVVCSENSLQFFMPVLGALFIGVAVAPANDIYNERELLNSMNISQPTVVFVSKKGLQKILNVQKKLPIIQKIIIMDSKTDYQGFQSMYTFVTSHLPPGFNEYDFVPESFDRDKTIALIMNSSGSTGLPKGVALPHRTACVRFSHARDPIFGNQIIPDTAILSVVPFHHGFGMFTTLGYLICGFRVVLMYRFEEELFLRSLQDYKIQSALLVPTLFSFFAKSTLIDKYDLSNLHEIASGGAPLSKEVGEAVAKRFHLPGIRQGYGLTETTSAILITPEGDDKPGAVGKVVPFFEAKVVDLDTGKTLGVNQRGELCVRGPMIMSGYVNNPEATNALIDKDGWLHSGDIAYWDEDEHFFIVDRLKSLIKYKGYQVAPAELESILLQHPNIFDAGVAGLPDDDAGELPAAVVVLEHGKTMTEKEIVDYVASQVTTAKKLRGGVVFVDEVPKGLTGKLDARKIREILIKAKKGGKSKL
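Purified P. pyralis luciferase (10nM final) with 10uM D-luciferin and 10uM ATP (Km levels) in 50mM Tris acetate pH 7.5, 10mM Mg acetate, 0.01% Tween-20, 0.05% BSA; qHTS 6-point titration, ~60 µM downward; luminescence read.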
ELG1 genotox = inducers of genotoxicity in HEK293T ELG1-luciferase cells; 330,000 compounds, 1.3% hits; Potency, µM (titrated, usually from 46 µM), for the others: at the highest dose activity change, positive = activation, most hits filed as activators; AID 504466; HEK293T ELG1-luciferase reporter, luminescence, 16 h; further: % of control where 0% means no effect; nearly all actives have a fitted effect of over 60% in size
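After overnight (16 hr) compound treatment at 37 °C, ELG1-luciferase HEK293T cells were lysed with ONE-Glo; luminescence quantified 30 min later at room temperature.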
NPC1 promoter act = NPC1 promoter activation; Huh7 NPC1 promoter luciferase reporter, 24 h; Potency, µM (top dose mostly 9.22 µM), for inactives: at the top dose activation, usual class: activators; 320,000 compounds, 2.4% hits; further: % of control where 0% means no effect; nearly all actives have a fitted effect of over 60% in size
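Compounds in DMSO were transferred onto Huh7 NPC1-luciferase reporter cells pre-incubated 2 h; after 24 h at 37 °C, Amplite reagent was dispensed and luminescence recorded 10 min later.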
SMN2 splice enh = enhancers of SMN2 splice variant expression. HEK293 SMN2-luciferase splicing reporter, luminescence, 30-36 h. Potency, µM (doses to about 46.1 µM), without a hit: at the highest dose activity change, positive = activation, hits mostly activators. 210,000 compounds, 2.8% hits. AID 1458; further: % of control where 0% means no effect; nearly all actives have a fitted effect of over 55% in size
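HEK293 cells carry an SMN2 minigene-luciferase reporter in which exon 7 inclusion puts luciferase in frame. Cells were seeded at 2000 cells/well, attached for 10-12 hours, then exposed to compounds for 30-36 hours at 37C before ONE-Glo luminescence.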
An asterisk follows results filed as active; ? = inconclusive; . = no result shown; [ ] = another dose, or the depositor's remark. The call rests on the fitted dose curve; in most records, active means well fitted curve in the direction sought with a large enough effect; inconclusive means small, poorly fitted or top-dose-only effect, or another doubt; inactive means no such curve, though single readings can be large; an effect the other way counts as inactive or inconclusive. Potency means the concentration at half of the fitted maximal effect.

SMILES | Rab9 promoter act | KinaseGlo FLuc | FLuc counter | ELG1 genotox | NPC1 promoter act | SMN2 splice enh
O=C(Nc1cccnc1)C1OCCc2ccccc21 (stereo unspecified) | 1% | -1% | 6% | -2% | 12% | 2%
COc1ccc(OCc2cccc(C(=O)O)c2)cc1 | 1µM* | ? | 0.03µM* | . | 0.0006µM* | 0.04µM*
CCNC(=O)CC1C(=O)N(c2ccc(F)cc2)C(=O)N1Cc1ccc(OC)c(OC)c1 (stereo unspecified) | . | . | -2% | . | . | 1%
Cn1c(=O)n(C)c2cc(NS(=O)(=O)c3ccc(F)cc3)c(NCc3ccccc3)cc21 | . | . | 17µM* | . | . | 0.89µM*
O=C(N/N=C/c1c[nH]c2ccccc12)c1cc(-c2cccc3ccccc23)n[nH]1 | -1% | 2% | 15µM* | -2% | -12% | 18%
COc1ccc(NC(=O)CSc2nc3ccccc3n2CC(=O)N2CCCC(C)C2)cc1 (stereo unspecified) | . | . | 0% | . | . | .
O=C(CC(c1cccs1)N1Cc2ccccc2C1=O)Nc1ccccc1 (stereo unspecified) | . | . | -4% | . | . | .
O=C(Nc1ccc(F)cc1)Nc1ccc(Cl)cn1 | ? | 2% | -4%[2.3 µM] | ? | 26% | ?
N#CCCCSc1nnc(CSc2nc3ccccc3s2)n1-c1ccccc1 | 4% | 11% | 4% | -11% | 1% | -24%
COc1ccc(-n2nc3cc(C)c(NC(=O)C(C)C)cc3n2)cc1 | 0.32µM* | -2% | 0.21µM* | ? | 0.32µM* | 2.8µM*
O=C(Cc1cccs1)N/N=C/c1ccccc1 | 23% | . | ? | 12% | 5% | .
CCOC(=O)N/N=C(\C)c1cccs1 | 10% | -5% | -14% | ? | 19% | 9%
O=C(c1ccc(Cl)cc1)c1cnc(Nc2ccccc2Cl)s1 | 1.1µM* | -10% | 1.5µM* | ? | 1.8µM* | 22µM*
CN=c1nc(-c2ccccc2)n(-c2ccccc2)s1 | -12%[46.1 µM] | -12% | 15µM* | ? | -5%[46.1 µM] | ?
COc1ccc(C2C(C(=O)Nc3ccccc3OC)=C(C)Nc3c(C(=O)Nc4ccccc4)cnn32)c(OC)c1 (stereo unspecified) | . | . | -4% | . | . | .
CC(=O)C1=C(O)C(=O)N(c2ccc(Br)cn2)C1c1ccc(F)cc1 (stereo unspecified) | 4µM* | 1% | -6% | ? | 2.2µM* | 1%
Nc1c(-c2cccs2)cnc2c(-c3ccc(F)cc3)cnn12 | 0.35µM* | . | 0.48µM* | 2.6µM* | 0.45µM* | .
CCOc1ccc(NC(=O)CN2C(=O)CC(C)Sc3ccccc32)cc1 (stereo unspecified) | . | . | -1% | . | . | -7%
CCOCCCNC(=O)c1cnc2sc(N3CCCCCC3)nn2c1=O | . | . | 0% | . | . | .
Cc1cc2nc(-c3ccc(SCc4ccc(C#N)cc4)nc3)[nH]c2cc1C | -3% | -1% | 5.4µM* | 1% | -3% | -26%
O=C(CCN1C(=O)/C(=C/c2ccc3c(c2)OCO3)SC1=S)Nc1ccc(C(=O)O)cc1 | 2%[1.84 µM] | . | 9.5µM* | 9% | 0% | .
CC1(C)Cc2nc3sc4c(SCC(=O)O)ncnc4c3cc2CO1 | ? | . | 0.38µM* | 5% | ? | .
Cc1ccc(CSc2nc3ccncc3n2CC(=O)Nc2cc(C)cc(C)c2)cc1 | ? | -1% | 1.5µM* | ? | 28% | ?
COc1ccccc1Nc1ncnc2c1nc1n2CCCC1 | . | . | -2% | . | . | .
Cc1ccc(-n2c(N)c(-c3nc4ccccc4n3C)sc2=S)cc1 | 28% | -5% | -2% | -1% | ? | -21%
SMILES | Rab9 promoter act | KinaseGlo FLuc | FLuc counter | ELG1 genotox | NPC1 promoter act | SMN2 splice enh
Cc1ccc(C(=O)NC(=S)Nc2ccc3c(c2)OCCO3)c(C)c1 | ? | 0% | 9.5µM* | ? | ? | 15%
Cc1ccc(OCCn2nnc3sc4c(c3c2=O)CCC(C)C4)cc1 (stereo unspecified) | . | . | -13% | . | . | 7%
COc1ccccc1CCNC(=O)C(=O)NCC(c1ccc2c(c1)OCO2)N1CCOCC1 (stereo unspecified) | . | . | -1% | . | . | .
Cc1ccsc1/C=N/NC(=O)c1ccco1 | 17% | -8% | ? | 13% | 15% | 24%
CCOCCCNC(=O)C1CCN(C(=O)c2cc3sccc3n2C)CC1 | . | . | 4% | . | . | -5%
COc1ccc(-c2nc3cccc(C)n3c2NCc2ccco2)cc1OC | 4% | 2% | 9.5µM* | -12% | 6% | 21%
Nc1nonc1C(=Nc1ccc(Br)cc1)NO | -3% | 0% | 5% | 5% | 1% | -33%
CSc1ncccc1C(=O)OCC(=O)c1ccccc1Br | -2% | -16% | 8.5µM* | 10% | 1% | -6%
CCOc1ccc(/C=C2\SC(=S)N(CC(=O)Nc3ccccn3)C2=O)cc1 | 26% | . | 21µM* | 10% | 14% | .
O=C(Nc1cccc2ccccc12)c1cnccn1 | 4% | -1% | ? | 21µM* | -2% | ?
N[C@@H](Cc1c[nH]c2ccc([N+](=O)[O-])cc12)C(=O)O | . | -4%[7.66 µM] | . | . | . | 8%[9.22 µM]
CCc1ccc(-n2nc3ccc(NC(=O)c4ccc(C#N)cc4F)cc3n2)cc1 | . | . | 6% | . | . | -3%
CCOc1ccc(NC(=O)CC2C(=O)N(c3ccc(F)cc3)C(=O)N2Cc2ccc(OC)c(OC)c2)cc1 (stereo unspecified) | . | . | 6% | . | . | -3%
COc1cc(OC)cc(-c2nc3ccccc3c(=O)o2)c1 | -6% | -4% | ? | -5% | -3% | -13%
COc1cc(OC)c(NC(=O)c2oc3ccc4c(c3c2C)C(=O)CC(C)(C)O4)cc1Cl | . | . | 5.4µM* | . | . | .
Cc1cc(C)cc(-n2ccn(CC(=O)Nc3ccccc3C(F)(F)F)c(=O)c2=O)c1 | . | . | 1% | . | . | .
COc1cc(C(=O)NCCCc2nc3ccccc3n2CC(C)C)cc(OC)c1OC | . | . | -2% | . | . | 4%
O=C(CSCc1ccco1)c1ccc(Cl)s1 | ? | 7% | 6.7µM* | 7% | 2.8µM* | 9%
COc1ccc(-c2csc(NCc3ccco3)n2)cc1C | 4µM* | 0% | ? | ? | 3.2µM* | 32µM*
Cc1ccc(NC(=O)COc2ccc3c(c2)CCC3)nc1 | ? | . | 9.5µM* | 9.2µM* | ? | .
O/N=C/c1cn(-c2ccccc2)nc1-c1ccc2c(c1)OCCO2 | 10% | -5% | ? | 9% | 13% | 13%
COc1ccccc1N1CCN(c2ncnc3c2cnn3-c2cc(Cl)ccc2C)CC1 | . | . | 1% | . | . | .
Cc1ccc(C(=O)Nc2cccc(C(=O)O)c2)cc1 | ? | -18% | 0.15µM* | ? | ? | 1µM*
CC(=O)c1cccc(NC(=O)CSc2n[nH]c(-c3ccncc3)n2)c1 | -12% | . | ? | 2% | 1% | .
O=C(NCCOc1ccccc1)c1ccccc1NC(=O)C1CCCO1 (stereo unspecified) | 2.2µM* | 3% | ? | 9% | 4µM* | 11µM*
NC(N)=Nc1ccc(N=C(N)N)cc1 | -6% | . | 2% | -2% | -5% | .
